# According to the supplement of paper PMC8728848:
# This is one part of a sample in which the strongest signals are shown more often than they occur.
# B1: GALT1 115 D492A (Arabidopsis thaliana), Q8L7F9 (protein)
# chain: DPMRGSHHHHHHGMASMTGGQQMGRDLYDDDDKSRLQKPYITAAASVVVTPNTTLPMEWLRITLPDFMKEARNTQEAISGDDIAVVSGLFVEQNVSKEEREPLLTWNRLESLVDNAQSLVNGVDAIKEAGIVWESLVSAVEAKKLVDVNENQTRKGKEELCPQFLSKMNATEADGSSLKLQIPCGLTQGSSITVIGIPDGLVGSFRIDLTGQPLPGEPDPPIIVHYNVRLLGDKSTEDPVIVQNSWTASQDWGAEERCPKFDPDMNKKVDDLDECNKMVGGEINRTSSTSLQSNTSRGVPVAREASKHEKYFPFKQGFLSVATLRVGTEGMQMTVDGKHITSFAFRDTLEPWLVSEIRITGDFRLISILASGLPTSEESEHVVDLEALKSPTLSPLRPLDLVIGVFSTANNFKRRMAVRRTWMQYDDVRSGRVAVRFFVGLHKSPLVNLELWNEARTYGDVQLMPFVDYYSLISWKTLAICIFGTEVDSAKFIMKTDDAAFVRVDEVLLSLSMTNNTRGLIYGLINSDSQPIRNPDSKWYISYEEWPEEKYPPWAHGPGYIVSRDIAESVGKLFKEGNLKMFKLEDVAMGIWIAELTKHGLEPHYENDGRIISDGCKDGYVVAHYQSPAEMTCLWRKYQETKRSLCCREW
# Legend:
# Assay in all cases: glycan array binding signal (z-score within array); higher = stronger binding
# Settings in all cases: glycan notation: IUPAC condensed, linker removed
# [1] = biological target: Fuc(a1-2)Gal(b1-3)GalNAc(b1-3)Gal
# Method in brief: (§1)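 Negative Z-scores can be read as non-binding. The Z-score is calculated within each array and then averaged across arrays of one protein sequence at different concentrations or buffers and across linkers. Arrays, 3228 in all, were curated from the Consortium for Functional Glycomics database and kept only where the protein sequence was available.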
# [2] = biological target: Fuc(a1-2)Gal(b1-4)GlcNAc(b1-3)Gal(b1-4)GlcNAc(b1-3)Gal(b1-4)GlcNAc
# Method in brief: as §1
# [3] = biological target: Fuc(a1-2)Gal(b1-4)[Fuc(a1-3)]GlcNAc
# Method in brief: as §1
# [4] = biological target: Fuc(a1-2)Gal(b1-4)[Fuc(a1-3)]GlcNAc(b1-3)Gal(b1-4)[Fuc(a1-3)]GlcNAc
# Method in brief: as §1
# [5] = biological target: Fuc(a1-2)[Gal(a1-3)]Gal(b1-3)GlcNAc
# Method in brief: as §1
# [6] = biological target: Fuc(a1-3)[Gal(b1-4)]GlcNAc(b1-2)Man(a1-3)[Fuc(a1-3)[Gal(b1-4)]GlcNAc(b1-2)Man(a1-6)]Man(b1-4)GlcNAc(b1-4)GlcNAc
# Method in brief: as §1
# [7] = biological target: Fuc(a1-3)[Neu5Ac(a2-3)]Gal(b1-4)GlcNAc(b1-3)GalNAc
# Method in brief: as §1
# [8] = biological target: Gal(b1-3)GalNAc(a1-3)[Fuc(a1-2)]Gal(b1-4)GlcNAc
# Method in brief: as §1
# [9] = biological target: Gal(b1-3)[Fuc(a1-4)]GlcNAc(b1-2)Man(a1-3)[Gal(b1-3)[Fuc(a1-4)]GlcNAc(b1-2)Man(a1-6)]Man(b1-4)GlcNAc(b1-4)[Fuc(a1-6)]GlcNAc
# Method in brief: as §1
# [10] = biological target: Gal(b1-4)GlcNAc(b1-3)GalNAc
# Method in brief: as §1
# [11] = biological target: Gal(b1-4)GlcNAc(b1-6)GalNAc
# Method in brief: as §1
# [12] = biological target: Gal3S(b1-3)[Fuc(a1-4)]GlcNAc
# Method in brief: as §1
# Gal3S(b1-4)GlcNAc = biological target: Gal3S(b1-4)GlcNAc
# Method in brief: as §1
# [13] = biological target: GlcNAc(a1-4)Gal(b1-4)GlcNAc(b1-3)Gal(b1-4)[Fuc(a1-3)]GlcNAc(b1-3)Gal(b1-4)[Fuc(a1-3)]GlcNAc
# Method in brief: as §1
# [14] = biological target: GlcNAc(b1-2)Man(a1-3)[GlcNAc(b1-2)Man(a1-6)]Man(b1-4)GlcNAc(b1-4)[Fuc(a1-6)]GlcNAc
# Method in brief: as §1
# [15] = biological target: GlcNAc(b1-3)Gal(b1-3)GalNAc
# Method in brief: as §1
# [16] = biological target: Man(a1-2)Man(a1-2)Man(a1-3)Man
# Method in brief: as §1
# Man(a1-3)[Man(a1-6)]Man = biological target: Man(a1-3)[Man(a1-6)]Man
# Method in brief: as §1
# [17] = biological target: Man(a1-3)[Man(a1-6)]Man(a1-6)[Man(a1-2)Man(a1-3)]Man(b1-4)GlcNAc(b1-4)GlcNAc
# Method in brief: as §1
# [18] = biological target: Neu5Ac(a2-3)Gal(b1-3)GalNAc(b1-4)[Neu5Ac(a2-3)]Gal(b1-4)Glc
# Method in brief: as §1
# [19] = biological target: Neu5Ac(a2-3)Gal(b1-4)GlcNAc(b1-3)GalNAc
# Method in brief: as §1
# [20] = biological target: Neu5Ac(a2-3)Gal(b1-4)[Fuc(a1-3)]GlcNAc(b1-3)Gal(b1-4)GlcNAc
# Method in brief: as §1
# [21] = biological target: Neu5Ac(a2-3)Gal(b1-4)[Fuc(a1-3)]GlcNAc6S
# Method in brief: as §1
# [22] = biological target: Neu5Ac(a2-6)Gal(b1-4)GlcNAc(b1-2)Man(a1-3)[Neu5Ac(a2-6)Gal(b1-4)GlcNAc(b1-2)Man(a1-6)]Man(b1-4)GlcNAc(b1-4)GlcNAc
# Method in brief: as §1
# [23] = biological target: Neu5Ac(a2-6)Gal(b1-4)GlcNAc(b1-2)Man(a1-6)[Gal(b1-4)GlcNAc(b1-2)Man(a1-3)]Man(b1-4)GlcNAc(b1-4)GlcNAc
# Method in brief: as §1
# [24] = biological target: Neu5Ac(a2-6)Gal(b1-4)GlcNAc(b1-2)Man(a1-6)[Man(a1-3)]Man(b1-4)GlcNAc(b1-4)GlcNAc
# Method in brief: as §1
# [25] = biological target: Neu5Ac(a2-6)Gal(b1-4)GlcNAc6S
# Method in brief: as §1
# Neu5Ac(a2-8)Neu5Ac = biological target: Neu5Ac(a2-8)Neu5Ac
# Method in brief: as §1
# [26] = biological target: Neu5Ac(a2-8)Neu5Ac(a2-3)[GalNAc(b1-4)]Gal(b1-4)Glc
# Method in brief: as §1
# [27] = biological target: Neu5Gc(b2-6)Gal(b1-4)GlcNAc
# Method in brief: as §1
binder,measurement,setting,value
B1,glycan array binding signal (z-score),[1],1.79
same,glycan array binding signal (z-score),[2],6.73
same,glycan array binding signal (z-score),[3],8.05
same,glycan array binding signal (z-score),[4],-0.068
same,glycan array binding signal (z-score),[5],-0.352
same,glycan array binding signal (z-score),[6],-0.034
same,glycan array binding signal (z-score),[7],-0.012
same,glycan array binding signal (z-score),[8],0.06
same,glycan array binding signal (z-score),[9],-0.152
same,glycan array binding signal (z-score),[10],-0.374
same,glycan array binding signal (z-score),[11],-0.406
same,glycan array binding signal (z-score),[12],-0.223
same,glycan array binding signal (z-score),Gal3S(b1-4)GlcNAc,-0.298
same,glycan array binding signal (z-score),[13],2.05
same,glycan array binding signal (z-score),[14],2.9
same,glycan array binding signal (z-score),[15],1.5
same,glycan array binding signal (z-score),[16],0.15
same,glycan array binding signal (z-score),Man(a1-3)[Man(a1-6)]Man,-0.244
same,glycan array binding signal (z-score),[17],0.404
same,glycan array binding signal (z-score),[18],-0.335
same,glycan array binding signal (z-score),[19],-0.152
same,glycan array binding signal (z-score),[20],0.671
same,glycan array binding signal (z-score),[21],-0.172
same,glycan array binding signal (z-score),[22],0.357
same,glycan array binding signal (z-score),[23],-0.362
same,glycan array binding signal (z-score),[24],-0.139
same,glycan array binding signal (z-score),[25],0.087
same,glycan array binding signal (z-score),Neu5Ac(a2-8)Neu5Ac,-0.221
same,glycan array binding signal (z-score),[26],-0.078
same,glycan array binding signal (z-score),[27],0.041
